Screen size: about 16,000 compounds; about 5,100 (32%) were called active. Inconclusive results (about 25%) are left out. Some of the results follow. Unmarked numbers belong to inactive results. Calls come from the whole dose curve; as a rule, active = well fitted curve in the direction sought with a large enough effect; inconclusive = small, poorly fitted or top-dose-only effect, or effect the other way; inactive = no such curve, though single readings can be large or run the other way.
% is set by controls: 0 for no effect and ±100 for the full control effect.

The target in the test is Cytochrome P450 3A4 (Homo sapiens) (UniProt P08684). Kind of test: Cytochrome panel assay with activity outcomes. Conditions: recombinant CYP, pro-luciferin dealkylation, luminescence, p450-cyp3a4; series mostly up to 57.1 µM; activity, negative = inhibition: at the top concentration.
Chain of Cytochrome P450 3A4 (Homo sapiens) (P08684 whole entry, looked up): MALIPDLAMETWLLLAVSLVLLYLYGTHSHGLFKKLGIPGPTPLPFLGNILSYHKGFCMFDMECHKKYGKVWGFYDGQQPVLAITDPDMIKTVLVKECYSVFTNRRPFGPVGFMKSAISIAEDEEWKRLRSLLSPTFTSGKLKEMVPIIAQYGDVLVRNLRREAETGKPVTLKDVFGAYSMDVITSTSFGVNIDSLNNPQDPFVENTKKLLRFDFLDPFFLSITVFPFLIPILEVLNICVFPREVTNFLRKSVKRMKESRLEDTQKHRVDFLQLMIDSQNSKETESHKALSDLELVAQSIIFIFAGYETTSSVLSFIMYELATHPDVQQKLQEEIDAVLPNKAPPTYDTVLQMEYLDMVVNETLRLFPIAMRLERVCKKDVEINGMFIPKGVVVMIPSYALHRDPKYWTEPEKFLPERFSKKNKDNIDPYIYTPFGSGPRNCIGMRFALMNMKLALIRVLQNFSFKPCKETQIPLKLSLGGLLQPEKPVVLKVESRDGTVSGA
`CC[C@H](Oc1ccc(Cl)cc1)C(=O)OC1C[C@H]2CC[C@@H](C1)N2C` (stereo partly specified): the “activity, negative = inhibition” value was -24.5%.
`C[C@@H]1[C@@H](C)N1C[C@H](O)Cn1ccnc1[N+](=O)[O-]` (stereo partly specified): the “activity, negative = inhibition” value was -14.6% [at 11.4 µM].
Consider `O=[As](O)(O)c1ccc(NCc2ccccc2)cc1`, for which the activity, negative = inhibition is -8.35% [at 11.4 µM].
As usually defined, the AC50 is the concentration at which the activity in the assay is half-maximal. In the case of `CC(C)C[C@H]1C(=O)N2CCC[C@@H]2[C@@]2(O)O[C@](NC(=O)[C@@H]3C=C4c5cccc6[nH]cc(c56)C[C@@H]4N(C)C3)(C(C)C)C(=O)N12`, the AC50 was 2 µM (active).
Take `COc1ccc(Cn2c(N)c(C(=O)NCc3ccco3)c3nc4ccccc4nc32)cc1`: the AC50 is 11.2 µM (active).
`CCN1C[C@@]2(COC)CC[C@H](O)[C@@]34[C@@H]2C[C@@H]([C@@H]13)[C@]1(O)C[C@@H](OC)C2C[C@H]4[C@H]1[C@H]2OC(C)=O`: the activity, negative = inhibition is 2.48% [at 25.6 µM].
Still for that read-out and setting: to `O=C(c1cc2cc3ccc(Cl)cc3nc2o1)N1CCC2(CC1)OCCO2` belongs -25.6%.
In the case of `C[C@@]12CC[C@@H]3[C@H](CCC4=CC(=O)CC[C@]43C)[C@@H]1CC[C@@H]2C(=O)COS(=O)(=O)c1ccc(Br)cc1`, the activity, negative = inhibition was 20.5% [at 11.4 µM].
On to `CC1(C)[C@@H]2CC[C@]1(C)CN(CCC[N+](C)(C)C)C2`, for which the activity, negative = inhibition is 12.3% [at 11.4 µM].
Take `Nc1ccc(CCN2CCN(c3cccc(C(F)(F)F)c3)CC2)cc1`: the AC50 is 7.94 µM (active).
For the compound `CC(C)[C@@]1(NC(=O)[C@@H]2C[C@H]3c4cccc5[nH]cc(c45)C[C@@H]3N(C)C2)O[C@]2(O)[C@H]3CCCN3C(=O)CN2C1=O`, the “activity, negative = inhibition” value was 24.7% [at 25.6 µM].
In the case of `CN1[C@@H](C[C@@H](O)c2ccccc2)CCC[C@@H]1C[C@H](O)c1ccccc1`, the activity, negative = inhibition was 20.8% [at 25.6 µM].
On the same count and under the same terms, with `CC[C@@H]1CN2CCc3cc(OC)c(OC)cc3[C@H]2C[C@@H]1C[C@@H]1NCCc2cc(O)c(OC)cc21` the entry was “inactive”; with `COc1cc(C(=O)OC2C[C@H]3CC[C@@H](C2)N3C)ccc1O` (stereo partly specified), “inactive”.
As for `CC[C@@H](CO)Nc1nc(NCc2ccccc2)c2ncn(C(C)C)c2n1`, the AC50 is 12.6 µM (active).
Turning to `CCCc1cc2c(n1Cc1cccc(Cl)c1)C(C)C1CN(C(=O)c3ccccc3)C(C)(C(=O)OC)C21` (stereo unspecified), the AC50 was 5.01 µM (active).
In the case of `CCOC(=O)c1ncn2c1[C@H]1CCCN1C(=O)c1cc(OC)ccc1-2`, the “activity, negative = inhibition” value is -16.2%.
In the case of `CN1[C@H]2CC(=O)C[C@@H]1[C@@H](O)C2`, the activity, negative = inhibition was -6.95% [at 25.6 µM].
Regarding `Nc1nc(N)c(N=Nc2ccc([As](=O)(O)O)c(O)c2)c(N)n1`, the activity, negative = inhibition is 7% [at 11.4 µM].
With `CC(C)Oc1cc(-n2c(=S)[nH]c3ccccc3c2=O)c(Cl)cc1Cl`, the AC50 is 3.16 µM (active).
Turning to `C=CCN1C[C@H](C)N([C@H](c2ccc(C(=O)N(CC)CC)cc2)c2cccc(O)c2)C[C@H]1C`, the AC50 is 12.6 µM (active).
Turning to `CNCCc1c[nH]c2ccc(O)cc12`, the “activity, negative = inhibition” value is -6.65%.
On the same count and under the same terms, to `CCCC[N+]12CCC(CC1)C(C(=O)c1cccs1)C2` (stereo unspecified) belongs -11.1%; to `COc1ccccc1CC1C(=O)C2CCN1CC2` (stereo unspecified), -15.5%.
With `C=C(C)[C@H]1CC[C@]2(CO)CC[C@]3(C)[C@@H](CC[C@H]4[C@@]5(C)CC[C@@H](O)C(C)(C)[C@@H]5CC[C@@]43C)[C@H]12`, the “activity, negative = inhibition” value is -23.2% [at 25.6 µM].
Take `COc1ccccc1N1CCNCC1`: the “activity, negative = inhibition” value was 4.12%.
With `N#CCCCC[N+]12CN3CN(CN(C3)C1)C2`, the activity, negative = inhibition is -1.78% [at 11.4 µM].
For the compound `CN(N=O)C(=O)N[C@H]1[C@@H](O)[C@H](O)[C@H](CO)O[C@@H]1O`, the “activity, negative = inhibition” value was -4.4% [at 25.6 µM].
Consider `CN1Cc2c(ccc3c2OCO3)[C@@H]2[C@@H](O)Cc3cc4c(cc3[C@@H]21)OCO4`, for which the AC50 was 5.01 µM (active).
Regarding `CCOC(=O)c1ncn2c1CN(C)C(=O)c1cc(F)ccc1-2`, the “activity, negative = inhibition” value is -3.59%.
Still for that read-out and setting: with `O=c1ccc2[nH]cc(C3=CCNCC3)c2[nH]1` the figure was -11.9%; with `O=C(Cn1ncc2ccsc2c1=O)N1CCC2(CC1)OCCO2`, -18.2%; with `C[C@@H]1OC=C2[C@@H](O)[C@H]3O[C@H]3C(=O)[C@@]23[C@H]1[C@H]1C2=C([C@@H](O)[C@H]4O[C@@H]4C2=O)[C@@H]3O[C@@H]1C`, -18.6% [at 11.4 µM].
Same read-out and setting: to `NC(N)=NC(=O)c1nc(Cl)c(N)nc1N` belongs -12.3% [at 25.6 µM].
Consider `COC(=O)N1CCC2(CCCN(C)C2)CC1`, for which the activity, negative = inhibition result is “inactive”.
On to `CC[N+](C)(C)c1cccc(O)c1`, for which the activity, negative = inhibition was 1.24% [at 25.6 µM].
For `CC(C)c1ccc2c(c1)c(SC(C)(C)C)c(CC(C)(C)C(=O)O)n2Cc1ccc(Cl)cc1`, the AC50 is 20 µM (active).
As for `CCN1C[C@]2(C)CC[C@@H](O)[C@]34[C@@H]5CC6[C@@H](OC)C[C@@](O)([C@H]5[C@@H]6O)[C@@H](C[C@@H]23)[C@H]14`, the “activity, negative = inhibition” value is -4.92%.
With `CCCCC1(CCCC)C(=O)NC(=Nc2cccc(C)c2)NC1=O`, the AC50 was 12.6 µM (active).
For `COCCCNC(=S)NC1CC2CCCC(C1)N2Cc1cccs1` (stereo unspecified), the activity, negative = inhibition entry is “inactive”.
Still for that read-out and setting: to `CC1(C)N=C(N)N=C(N)N1c1cccc(C(=O)Nc2ccc(S(=O)(=O)F)cc2)c1` belongs 17.5% [at 11.4 µM]; to `N[C@@H](CCCP(=O)(O)O)C(=O)O`, -6.54%.
For `CC[C@]1([C@H]2O[C@@H]([C@@H]3O[C@](O)(CO)[C@@H](C)C[C@H]3C)C[C@H]2C)CC[C@@H]([C@]2(C)CC[C@@]3(C[C@@H](O)[C@@H](C)[C@@H]([C@H](C)[C@H](OC)[C@H](C)C(=O)O)O3)O2)O1`, the “activity, negative = inhibition” value was -4.62% [at 25.6 µM].
Take `O=C(O)CCCC[C@H]1SC[C@H]2NC(=O)N[C@@H]21`: the activity, negative = inhibition is 0.249% [at 25.6 µM].
Take `C[C@@]12CC[C@@H]3c4ccc(O)cc4CC[C@H]3[C@H]1CC[C@H]2O`: the “activity, negative = inhibition” value was 2.5% [at 25.6 µM].
Consider `COc1c2c(cc3c1OCO3)CCN(C)C2`, for which the “activity, negative = inhibition” value is -16.8% [at 25.6 µM].
As to `CCCCCCCCCC[Si](C)(C)CCC(=O)N[C@@H](Cc1ccc(C)cc1)c1ccccc1`, the “activity, negative = inhibition” value is -12.4%.
For the compound `N[C@@H](CSC1c2ccccc2-c2ccccc21)C(=O)O`, the activity, negative = inhibition was -17.3% [at 11.4 µM].
Same read-out and setting: to `COC1=CC(=O)O[C@@H](/C=C\c2ccccc2)C1` belongs 4.42% [at 25.6 µM]; to `C[C@]12CC[C@H](O)C[C@@H]1CC[C@H]1[C@H]2CC[C@]2(C)C(=O)CC[C@@H]12`, “inactive”.
With `O=C(O)c1cc(N=Nc2ccc([As](=O)(O)O)cc2)ccc1O`, the activity, negative = inhibition was 1.38% [at 11.4 µM].
Regarding `CC1(C)CCC2=C(O1)c1ccccc1C(=O)C2=O`, the AC50 is 15.8 µM (active).
Take `CCCCc1ccc(C(=O)O)nc1`: the activity, negative = inhibition is -1.67% [at 25.6 µM].
Turning to `NCCCN1CCN(c2ccccc2)CC1`, the activity, negative = inhibition was -17.3% [at 11.4 µM].
On the same count and under the same terms, with `NC(N)=NCCN=C(N)N` the figure was 0.983% [at 11.4 µM]; with `CC[N+](CC)(CC)CCOc1cccc(OCC[N+](CC)(CC)CC)c1OCC[N+](CC)(CC)CC`, 2.58% [at 25.6 µM].
`COc1cc2c(cc1OC)[C@@]13CCN4CC5=CCO[C@H](CC(=O)O)[C@@H]([C@H]1N2)[C@H]5C[C@H]43`: the “activity, negative = inhibition” value was -10.2% [at 11.4 µM].
Take `Nc1ncnc2c1ncn2[C@@H]1O[C@@H](COP(=O)(O)CP(=O)(O)OP(=O)(O)O)[C@H](O)[C@@H]1O`: the “activity, negative = inhibition” value was -7.46%.
As for `C[C@@H]1O[C@H](O[C@H]2C[C@@H](O)[C@@]3(CO)[C@H]4[C@@H](O)C[C@]5(C)[C@@H](C6=CC(=O)OC6)CC[C@]5(O)[C@H]4CC[C@]3(O)C2)[C@@H](O)[C@H](O)[C@@H]1O`, the activity, negative = inhibition was -4.78% [at 25.6 µM].
Turning to `Nc1nc(N)c(Cn2ccnc2)c(=O)[nH]1`, the activity, negative = inhibition is -3.48% [at 11.4 µM].
As to `COc1ccc(C(=O)O[C@H]2CC[C@@]3(C)[C@H]4CC[C@H]5[C@]3(C[C@]3(O)[C@H]6CN7C[C@H](C)CC[C@H]7[C@](C)(O)[C@]6(O)[C@H](O)C[C@]53O)O[C@]24O)cc1OC`, the activity, negative = inhibition was -3.45% [at 11.4 µM].
The same measure, in the same setting: to `c1ccc(CCN2CCCCCC2)nc1` belongs -14.2% [at 11.4 µM]; to `CCCCN1C(=O)/C(=C/c2ccc(N(C)C)cc2)C(=O)N(Cc2ccco2)C1=O`, -12% [at 2.29 µM]; to `COc1ccn(C)c(=O)c1C#N`, -6.41% [at 25.6 µM].
Turning to `C[C@H]1[C@H](NC(=O)/C(=N/OC(C)(C)C(=O)O)c2csc(N)n2)C(=O)N1S(=O)(=O)O` (stereo in doubt), the activity, negative = inhibition was 1.53% [at 25.6 µM].
Same read-out and setting: to `CNCCc1ccc(O)c(O)c1` belongs -18.3%.
In the case of `N[C@@H](CCCCP(=O)(O)O)C(=O)O`, the “activity, negative = inhibition” value is -5.86%.
Regarding `CN1C(=O)C(=Cc2ccc(N3CCCCC3)o2)C(=O)N(C)C1=S`, the “activity, negative = inhibition” value is 12.5%.
On the same count and under the same terms, to `COc1ccc2c(c1)CCC1C2CC[C@]2(C)[C@H](NCCCCCCN3C(=O)C=CC3=O)CC[C@@H]12` (stereo partly specified) belongs -6.9%; to `C=CCN1CCC2(C)c3cc(O)ccc3C[C@H]1[C@H]2C`, “inactive”; to `NCCc1c[nH]c2ccc(O)cc12`, -20.5% [at 25.6 µM].
On the same count and under the same terms, to `OC(c1ccccc1)(c1ccccc1)C1CCCN1` (stereo unspecified) belongs -2.76% [at 2.29 µM].
Turning to `c1cc(CN2CC3(CCNCC3)C2)ccn1`, the “activity, negative = inhibition” value is -30.5%.
For `C[C@@]12CC[C@H](O)C[C@@H]1CC[C@H]1[C@H]2CC[C@@]2(C)[C@@H](C3=CC(=O)OC3)CC[C@]12O`, the AC50 is 3.16 µM (active).
Take `CC[C@H]1CN2CCc3cc(OC)c(OC)cc3[C@H]2C[C@@H]1C[C@H]1NCCc2c1[nH]c1ccc(O)cc21`: the activity, negative = inhibition is -8.94% [at 11.4 µM].
Take `CC(C)c1ccc(C(O)(C(=O)O)c2ccc(C(C)C)cc2)cc1`: the activity, negative = inhibition was 19.4% [at 11.4 µM].
Still for that read-out and setting: with `CCCN[C@@H]1CCc2c(OC)cccc2[C@@H]1C` the figure was -22.1%; with `CC1=NN(c2ccccc2)C(=O)[C@@H]1N=Nc1ccc([As](=O)(O)O)c(O)c1`, -5.79% [at 11.4 µM].
Consider `CCN1CCN(S(=O)(=O)c2ccc(Cl)nc2)CC1`, for which the “activity, negative = inhibition” value was -12.9%.
In the case of `NCC[C@H](O)C(=O)N[C@H]1C[C@@H](N)[C@@H](O[C@H]2O[C@@H](CN)[C@@H](O)[C@@H](O)[C@@H]2N)[C@@H](O[C@H]2O[C@@H](CO)[C@@H](O)[C@@H]2O)[C@@H]1O`, the “activity, negative = inhibition” value is -10.2% [at 25.6 µM].
With `COCOc1ccc(Br)cc1C(=O)/C=C\c1ccc2c(c1)OCO2`, the AC50 is 3.16 µM (active).
